Calls of active or inactive are those of the source. The call rests on the fitted dose curve.
Each molecule was assayed against Thyrotropin-releasing hormone receptor (Homo sapiens) (UniProt P34981) (assay: qHTS assay to identify small molecule agonists of the thyrotropin-releasing hormone receptor (TRHR) signaling pathway (AID 1346891;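 further: HEK293 cells expressing TRHR with calcium dye readout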)). Conditions: TRHR-HEK293 calcium fluorescence, agonist mode; series mostly up to 57.6 µM; activation: at the top concentration.
Sequence of Thyrotropin-releasing hormone receptor (Homo sapiens) (P34981 whole entry, looked up): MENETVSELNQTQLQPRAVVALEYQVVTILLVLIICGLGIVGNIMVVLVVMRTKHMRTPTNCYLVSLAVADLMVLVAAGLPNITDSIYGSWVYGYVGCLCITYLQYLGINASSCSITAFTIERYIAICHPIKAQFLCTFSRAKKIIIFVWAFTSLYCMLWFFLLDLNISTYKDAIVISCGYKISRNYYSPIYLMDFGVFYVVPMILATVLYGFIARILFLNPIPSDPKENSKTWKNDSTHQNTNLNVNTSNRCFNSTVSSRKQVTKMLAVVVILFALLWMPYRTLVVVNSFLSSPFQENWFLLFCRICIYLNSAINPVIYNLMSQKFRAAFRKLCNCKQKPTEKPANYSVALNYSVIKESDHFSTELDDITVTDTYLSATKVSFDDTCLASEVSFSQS
Description: National Center for Advancing Translational Sciences [NCATS] NIH Chemical Genomics Center [NCGC] U.S. Environmental Protection Agency [EPA] National Institutes of Environmental Health Sciences [NIEHS] National Toxicology Program [NTP] Assay overview: Thyrotropin-releasing hormone (TRH) receptor (TRHR) is a G-protein-coupled receptor which binds the tripeptide thyrotropin releasing hormone. TRHR is found in the brain and, when bound by TRH, acts (through phospholipase C) to increase intracellular inositol trisphosphate. It plays a crucial role in the anterior pituitary where it controls the synthesis and secretion of thyroid stimulating hormone and prolactin. The TRHR-Hek293 assay is a cell-based assay, and it has the potential to screen G protein-coupled receptors. A compound/drug can either activate (agonist) or suppress (antagonist) GPCRs that can be monitored by levels of intracellular calcium. Using this assay, the Tox21 10K compound library was screened to identify potential TRHR agonists.
Assay Protocol Summary: The TRHR-Hek293 cells were dispensed at 1500cells/4uL/well in 1536-well black-clear bottom plates using a Multidrop dispenser. After the assay plates were incubated at a 37 C/5% CO2 incubator for 18 hours, 4 uL of Dye-Loading Solution was added to each well. The plates were incubated at 37 C for 2 hours. For agonist mode, 23 nL of compounds dissolved in DMSO, positive controls or DMSO only was transferred to the assay plate by a pin tool. The fluorescence intensity in the plates was measured using FDSS 7000EX kinetic plate reader for 3 min at 1 sec intervals. Each test compound was measured at 15 concentrations and in triplicates.
For `CCCCCCCCCCOC(C)=O`, the “activation” value was 0.0323% (inactive).
With `O=C1CCCCO1` the “activation” value was 0.0004% (inactive).
For `OCC1(CO)COCOC1`, the “activation” value was -0.176% (inactive).
With `CCC(=O)CC` the “activation” value was 0.0338% (inactive).
In the case of `CC1(C)Cc2cccc(N)c2O1`, the “activation” value is reported as -0.422% (inactive).
For `C/C(=C1\CCOC(=O)S1)N(C=O)Cc1cnc(C)nc1N`, the “activation” value was 0.0996% [at 26.5 µM] (inactive).
For `CC(=O)Nc1ccc(OC(=O)c2ccccc2OC(C)=O)cc1`, the “activation” value was 0.706% [at 26.5 µM] (inactive).
In the case of `CCCCSCCCC`, the “activation” value is reported as 0.124% (inactive).
In the case of `C/C=C(\C)C(=O)OCCc1ccccc1`, the “activation” value is reported as 0.0506% (inactive).
`COc1cc2c(cc1OC)CN(C(=O)[C@H](C)N[C@@H](CCc1ccccc1)C(=O)O)[C@H](C(=O)O)C2` was tested, and the “activation” value was -0.133% [at 26.5 µM] (inactive).
In the case of `O=C(O)[C@H](O)c1ccccc1`, the “activation” value is reported as -0.0485% [at 26.5 µM] (inactive).
For `CN1C[C@@H]2C[C@H]1CN2c1cc2c(cc1F)c(=O)c(C(=O)O)cn2C1CC1`, the activation was -1.22% [at 11.8 µM] (inactive).
In the case of `CO[C@@]1(NC(=O)Cc2cccs2)C(=O)N2C(C(=O)O)=C(COC(N)=O)CS[C@@H]21`, the “activation” value is reported as 0.0582% [at 26.5 µM] (inactive).
With `O=C(O)CNC(=O)CNC(=O)CNC(=O)CSC(=O)c1ccccc1` the “activation” value was -0.0575% [at 26.5 µM] (inactive).
`CN(C)C(C)(C)CO` was tested, and the “activation” value was -0.0675% (inactive).
For `O=C(Cn1ccnc1[N+](=O)[O-])NCc1ccccc1`, the “activation” value was -0.093% [at 26.5 µM] (inactive).
With `C=CCOC(=O)CCCCCC` the “activation” value was -0.0815% (inactive).
For `OC1(c2ccc(Cl)cc2)CCNCC1`, the “activation” value was 0.273% [at 26.5 µM] (inactive).
For `OC[C@H]1O[C@@H](O[C@@H]2[C@@H](CO)O[C@](O)(CO)[C@H]2O)[C@H](O)[C@@H](O)[C@H]1O`, the “activation” value was 0.0678% [at 26.5 µM] (inactive).
`CC(=O)CCc1ccc(OC(C)=O)cc1` was tested, and the “activation” value was -0.0421% (inactive).
`Cc1ccc2c(c1)C(=O)c1ccccc1C2=O` was tested, and the “activation” value was 1.4% (inactive).
In the case of `CCCCOCC(C)O` (stereo not given), the “activation” value is reported as -0.0161% (inactive).
`CC(=O)OC(C)=O` was tested, and the “activation” value was -0.131% (inactive).
`COc1cc2c(cc1OC)C(=O)C(CC1CCN(Cc3ccccc3)CC1)C2` (stereo not given) was tested, and the “activation” value was -0.0764% [at 26.5 µM] (inactive).
In the case of `C/C(CC(C)C)=N\O`, the “activation” value is reported as -0.322% (inactive).
For `CCCCCCCCCOC(=O)CCCCC(=O)OCCCCCCC`, the “activation” value was 15.6% (inactive).
`CC1=NN(c2ccc(S(=O)(=O)O)cc2)C(=O)C1` was tested, and the “activation” value was 0.0755% (inactive).
For `CCOc1ccccc1OCC1CNCCO1` (stereo not given), the “activation” value was -0.136% [at 26.5 µM] (inactive).
`Cn1c(=O)c2c(ncn2CCO)n(C)c1=O` was tested, and the “activation” value was -0.0317% [at 26.5 µM] (inactive).
With `COC(=O)CCCCC(CCSS/C(CCO)=C(\C)N(C=O)Cc1cnc(C)nc1N)SC(C)=O` (stereo not given) the “activation” value was -0.221% [at 26.5 µM] (inactive).
In the case of `COC(=O)/C=C\C(=O)O`, the “activation” value is reported as -0.0329% (inactive).
For `OCCN1CCOCC1`, the “activation” value was -0.0069% (inactive).
In the case of `O=C(Cl)c1ccccc1[N+](=O)[O-]`, the “activation” value is reported as -0.286% (inactive).
With `CCCC(=O)OCCC(C)CCC=C(C)C` (stereo not given) the “activation” value was -0.0098% (inactive).
With `N[C@@H](Cc1ccc(O)cc1)C(=O)O` the activation was -0.36% [at 5.23 µM] (inactive).
For `CC/C=C\CCOC(=O)c1ccccc1O`, the “activation” value was 0.176% (inactive).
In the case of `CCN1CCCC1CN` (stereo not given), the “activation” value is reported as 0.0028% [at 26.5 µM] (inactive).
With `CCO[Si](CC)(OCC)OCC` the “activation” value was -0.0693% (inactive).
With `CC(=O)OC1CCCCC1C(C)(C)C` (stereo not given) the “activation” value was -0.0726% (inactive).
With `O=NN(CCCl)C(=O)NC1CCCCC1` the “activation” value was -0.0595% [at 26.5 µM] (inactive).
On the % scale 0 is the no-effect control and ±100 the full control effect.
